Laboratory results as given in PubChem BioAssay (NCI).
Compounds without any hit were thinned out: in the full panel of roughly 83,000, 20% have a hit.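 Each cell line was grown in a 96-well plate and treated with one concentration of compound for 48 hours. Values below 10 were considered active.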 Activity calls are given as the source filed them.

Key:
Test in all cases: NCI-60 one-dose screen, 48 h (100 = growth as untreated, 0 = no growth, -100 = all killed)
Details in all cases: 10 µM unless noted
SK-MEL-2 melanoma = test system: SK-MEL-2 melanoma
EKVX NSCLC = test system: EKVX NSCLC
SN12C renal = test system: SN12C renal
UO-31 renal = test system: UO-31 renal
TK-10 renal = test system: TK-10 renal
ACHN renal = test system: ACHN renal
CAKI-1 renal = test system: CAKI-1 renal
A498 renal = test system: A498 renal
CCRF-CEM leukemia = test system: CCRF-CEM leukemia
MOLT-4 leukemia = test system: MOLT-4 leukemia

Measured: growth

CN1CCN(Cc2ccc(NC(=O)c3cccc(C#Cc4cnc(N)c5ncccc45)c3F)cc2C(F)(F)F)CC1
active: SK-MEL-2 melanoma -1.16% | UO-31 renal -96.6% | ACHN renal -77.2% | A498 renal -15.1% | CCRF-CEM leukemia 7.7% | MOLT-4 leukemia 1.77%
inactive: EKVX NSCLC 66.8% | SN12C renal 44.5% | TK-10 renal 56.2% | CAKI-1 renal 33.6%

COc1ccc2[nH]c(O)c(/C=c3/ccc4c(c3)N=C(c3ccc(F)cc3)N=4)c2c1
inactive: SK-MEL-2 melanoma 110% | EKVX NSCLC 80.4% | SN12C renal 50.2% | UO-31 renal 63.2% | TK-10 renal 116% | ACHN renal 31.2% | CAKI-1 renal 20.1% | A498 renal 92.9% | CCRF-CEM leukemia 42.5% | MOLT-4 leukemia 67.7%

CN1CCN(Cc2ccc(NC(=O)c3cncc(C#Cc4ccc(N)nc4)c3)cc2C(F)(F)F)CC1
inactive: TK-10 renal 12.7% | CCRF-CEM leukemia 13%
active: SK-MEL-2 melanoma -47.8% | EKVX NSCLC 7.69% | SN12C renal 4.16% | UO-31 renal -1.73% | ACHN renal -3.03% | CAKI-1 renal 8.16% | A498 renal -33.8% | MOLT-4 leukemia 5.85%

Fc1ccc2c(CN3CCO[C@H](COc4cccc(Cl)c4)C3)c[nH]c2c1
inactive: SK-MEL-2 melanoma 71.1% | EKVX NSCLC 74.3% | SN12C renal 49.1% | UO-31 renal 51.4% | TK-10 renal 22.1% | ACHN renal 46.8% | CAKI-1 renal 65.3% | A498 renal 53.9% | CCRF-CEM leukemia 38.5% | MOLT-4 leukemia 25.9%

CCN(CC)CCCC(C)Nc1cnc(C(=O)Nc2ccc(Cl)c3cccnc23)cn1 (stereo not given)
active: ACHN renal -54.8% | CCRF-CEM leukemia 5.29% | MOLT-4 leukemia 2.9%
inactive: SK-MEL-2 melanoma 57.8% | EKVX NSCLC 66.1% | SN12C renal 31.7% | UO-31 renal 23.8% | TK-10 renal 57.6% | CAKI-1 renal 23.1% | A498 renal 54%

COc1c(-c2cc(-c3ccc(C)o3)[nH]c(=O)n2)c(O)cc2occc12
inactive: SK-MEL-2 melanoma 69.6% | EKVX NSCLC 69.8% | SN12C renal 63.6% | UO-31 renal 71.5% | TK-10 renal 104% | ACHN renal 89.9% | CAKI-1 renal 63.8% | A498 renal 54.1% | CCRF-CEM leukemia 77.8% | MOLT-4 leukemia 41.1%

Cc1cc(-c2nnc(/C=C/c3ccc4c(c3)OCO4)o2)n[nH]1
inactive: SK-MEL-2 melanoma 30.1% | EKVX NSCLC 90.6% | SN12C renal 85.5% | UO-31 renal 70.1% | TK-10 renal 81.8% | ACHN renal 95.7% | CAKI-1 renal 59.8% | A498 renal 73.2% | CCRF-CEM leukemia 58.1% | MOLT-4 leukemia 69.7%

C=C(C)C1CCC2(C(=O)O)CCC3(C)C(CCC4C5(C)CCC(O)C(C)(C)C5CCC43C)C12 (stereo not given)
inactive: SK-MEL-2 melanoma 25.4% | EKVX NSCLC 48.1% | SN12C renal 26.8% | UO-31 renal 21.5% | TK-10 renal 12.8% | ACHN renal 24.2% | MOLT-4 leukemia 11.3%
active: CAKI-1 renal -5.47% | CCRF-CEM leukemia 3.16%

Fc1ccc2nc(-c3ccc(-c4noc(-c5ccc(Cl)cc5)n4)cc3)[nH]c2c1
inactive: SK-MEL-2 melanoma 105% | EKVX NSCLC 107% | SN12C renal 110% | UO-31 renal 83.9% | TK-10 renal 115% | ACHN renal 110% | CAKI-1 renal 102% | A498 renal 81% | MOLT-4 leukemia 89.8%

Clc1ccc2c(c1)-c1ccccc1C1=NCCN12
inactive: EKVX NSCLC 51.5% | SN12C renal 29.1% | UO-31 renal 10.8% | TK-10 renal 20.1% | ACHN renal 14.1% | CAKI-1 renal 29.4% | A498 renal 10.3% | CCRF-CEM leukemia 28.4% | MOLT-4 leukemia 17.1%
active: SK-MEL-2 melanoma -0.581%

O=C(O)c1cn(-c2ccccc2)nc1-c1ccc(O)cc1
inactive: SK-MEL-2 melanoma 103% | EKVX NSCLC 95.7% | SN12C renal 98.9% | UO-31 renal 89.4% | TK-10 renal 106% | ACHN renal 99.4% | A498 renal 74.3% | CCRF-CEM leukemia 94% | MOLT-4 leukemia 104%

CN(CCO)c1ccc(N2Cc3ccccc3OC3=C2C(=O)c2c(O)ccc(O)c2C3=O)cn1
active: SK-MEL-2 melanoma -54.4% | EKVX NSCLC -38.5% | SN12C renal -90.9% | UO-31 renal -100% | TK-10 renal -98.5% | ACHN renal -100% | A498 renal -48.2% | CCRF-CEM leukemia -12.2% | MOLT-4 leukemia -30.6%

COC(=O)c1cc2oc(/C=N/NC(=O)c3cc4oc(-c5cccc(C(F)(F)F)c5)cc4[nH]3)cc2n1Cc1ccccc1
inactive: SK-MEL-2 melanoma 107% | EKVX NSCLC 117% | SN12C renal 104% | UO-31 renal 91.5% | TK-10 renal 86.3% | ACHN renal 106% | A498 renal 85.8% | MOLT-4 leukemia 77.8%
active: CCRF-CEM leukemia -26%

COc1c(B(O)O)cccc1-c1nc2c(F)cc3n[nH]c(C)c3c2c2c1CCCC2
active: SK-MEL-2 melanoma -10.3% | UO-31 renal -2.78% | TK-10 renal -2.49% | ACHN renal 8.08% | CAKI-1 renal 0.215% | A498 renal -53.6%
inactive: EKVX NSCLC 34.8% | SN12C renal 19.3% | CCRF-CEM leukemia 17.7% | MOLT-4 leukemia 28.7%

OC(c1cc(-c2ccc(C(F)(F)F)cc2)nc(-c2ccc(C(F)(F)F)cc2)c1)C1CCCCN1 (stereo not given)
active: SK-MEL-2 melanoma -66.6% | EKVX NSCLC -65.4% | SN12C renal -78.5% | UO-31 renal -83.6% | TK-10 renal -90.6% | ACHN renal -73.4% | CAKI-1 renal -81.6% | A498 renal -80.5% | CCRF-CEM leukemia -56.2% | MOLT-4 leukemia -57.5%

CN(C)c1ccc(Nc2c3ccccc3nc3ccccc23)cc1
active: UO-31 renal -31% | ACHN renal -18.8% | CAKI-1 renal -13.5% | MOLT-4 leukemia 6.01%
inactive: SK-MEL-2 melanoma 40.1% | EKVX NSCLC 19.1% | SN12C renal 16.4% | TK-10 renal 34.1% | A498 renal 14.2% | CCRF-CEM leukemia 19.9%

Cc1ccc(O)c(Cc2ccccc2)c1
inactive: SK-MEL-2 melanoma 93.8% | EKVX NSCLC 116% | SN12C renal 90.3% | UO-31 renal 84% | TK-10 renal 100% | ACHN renal 100% | A498 renal 99.9% | CCRF-CEM leukemia 103%

Oc1ccc(-c2cnc(-c3ccccc3)[nH]2)c(O)c1
inactive: SK-MEL-2 melanoma 137% | EKVX NSCLC 107% | SN12C renal 91.6% | UO-31 renal 88.7% | TK-10 renal 112% | ACHN renal 109% | A498 renal 110% | MOLT-4 leukemia 94%
active: CCRF-CEM leukemia -41.7%

C[C@]12CCc3nc(Nc4ccc(O)cc4)sc3C1=CC[C@@H]1[C@@H]2CC[C@]2(C)/C(=N/NC(N)=S)CC[C@@H]12
inactive: A498 renal 93.1%
active: SK-MEL-2 melanoma -13.5% | EKVX NSCLC -19.1% | SN12C renal -46.7% | UO-31 renal -42% | TK-10 renal -7.19% | ACHN renal -72.4% | CAKI-1 renal -36.2% | CCRF-CEM leukemia -7.49% | MOLT-4 leukemia -5.84%

COc1ccc(-c2cn(-c3cccc(C(=O)/C=C/c4ccc(O)c(OC)c4)c3)c(=O)[nH]2)cc1
active: ACHN renal -47.8% | CCRF-CEM leukemia 9.57% | MOLT-4 leukemia 5.6%
inactive: SK-MEL-2 melanoma 30% | EKVX NSCLC 40.8% | SN12C renal 14.2% | UO-31 renal 19% | TK-10 renal 35.6% | CAKI-1 renal 24.6%

CCN(CC)c1ccc2nc3c4ccccc4c(=O)cc-3n(-c3ccccc3)c2c1
inactive: SN12C renal 13.2% | TK-10 renal 13.6% | A498 renal 17.6% | CCRF-CEM leukemia 15.7%
active: SK-MEL-2 melanoma -37.2% | EKVX NSCLC -4.16% | UO-31 renal -26.2% | ACHN renal -1% | CAKI-1 renal -17.8% | MOLT-4 leukemia 2.41%

CC(=O)N[C@@H](CCC(N)=O)C(=O)O
inactive: SK-MEL-2 melanoma 118% | EKVX NSCLC 107% | SN12C renal 85.7% | UO-31 renal 65.7% | TK-10 renal 107% | ACHN renal 94.7% | CAKI-1 renal 73.8% | A498 renal 86.6% | MOLT-4 leukemia 95.3%

COc1ccc(/C=C/C(=O)c2ccc(NC(=O)CSc3nnc(-c4ccc(Cl)cc4)n3-c3ccccc3)cc2)cc1
inactive: SK-MEL-2 melanoma 104% | EKVX NSCLC 89.4% | SN12C renal 91.2% | UO-31 renal 79.8% | TK-10 renal 113% | ACHN renal 103% | A498 renal 84.6% | CCRF-CEM leukemia 94.9% | MOLT-4 leukemia 65.5%

COc1ccc(C2C3CCc4ccccc4C3=NN2C(=O)c2cc(OC)c(OC)c(OC)c2)cc1O (stereo not given)
inactive: SK-MEL-2 melanoma 75.4% | EKVX NSCLC 89.6% | SN12C renal 114% | UO-31 renal 79.9% | TK-10 renal 101% | ACHN renal 98.1% | CAKI-1 renal 101% | CCRF-CEM leukemia 88.9% | MOLT-4 leukemia 90.5%

COc1cc(OC)cc(-c2n/c(=C\c3c(O)[nH]c4ccc(Cl)cc34)cc3c2=Nc2ccccc2-3)c1
inactive: SK-MEL-2 melanoma 100% | EKVX NSCLC 91.9% | SN12C renal 93.5% | UO-31 renal 66.4% | TK-10 renal 116% | ACHN renal 81.3% | CAKI-1 renal 82.1% | A498 renal 94.2% | MOLT-4 leukemia 30.5%

CN(C)c1ccc(N2Cc3ccccc3OC3=C2C(=O)c2c(O)ccc(O)c2C3=O)cn1
active: SK-MEL-2 melanoma -51.5% | EKVX NSCLC -15.8% | SN12C renal -91.7% | UO-31 renal -99.1% | TK-10 renal -93.9% | ACHN renal -100% | A498 renal -61.1% | CCRF-CEM leukemia -8.39% | MOLT-4 leukemia -22.4%

CCN(CC)CCC(CNc1ccnc2cc(Cl)ccc12)c1ccc(O)cc1 (stereo not given)
inactive: SK-MEL-2 melanoma 119% | EKVX NSCLC 99.4% | SN12C renal 99.1% | UO-31 renal 77.4% | TK-10 renal 90.2% | ACHN renal 98.5% | A498 renal 37.7% | CCRF-CEM leukemia 46% | MOLT-4 leukemia 48.3%

Cc1c(-c2ccc(-c3ccccc3F)cc2)nc2ccc(F)cc2c1C(=O)O
inactive: SK-MEL-2 melanoma 101% | EKVX NSCLC 55% | SN12C renal 47.6% | UO-31 renal 35.8% | TK-10 renal 56% | ACHN renal 36.5% | CAKI-1 renal 25.9% | A498 renal 80.9% | CCRF-CEM leukemia 27.9%
active: MOLT-4 leukemia 2.49%
